The values below come from PubChem BioAssay (EPA / NIEHS).

Experiment [1] deals with Paired box protein Pax-6 (Homo sapiens) (UniProt P26367). In words: ATG_Pax6_CIS: Attagene CIS-FACTORIAL HepG2 Assay for human Paired Box 6 (PAX6) (AID 2282956). The note with it: HepG2 CIS-FACTORIAL PAX6 reporter transcription, RNA readout; actives raise or lower the signal. The procedure, abridged: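 Fluorescent RT-PCR products separated by capillary electrophoresis report PAX6-linked promoter mRNA in HepG2 cells 24 h post-dose. Curves fitted bidirectionally, DMSO as negative control.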

Experiment [2] in a line: ATG_PXRE_CIS: Attagene CIS-FACTORIAL HepG2 Assay for human Pregnane X Receptor Element (PXRE) (AID 2282957). The note with it: HepG2 Attagene CIS-FACTORIAL PXRE reporter, mRNA; actives raise or lower the signal. The procedure, abridged:
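Endogenous transcription factor activity in HepG2 was gauged through induction of reporter mRNA driven by a cis-regulating promoter element, sampled 24 h post-treatment. Activity was fitted in both directions against DMSO negative control.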

A short description of experiment [3]: ATG_PPRE_CIS: Attagene CIS-FACTORIAL HepG2 Assay for human Peroxisome Proliferator-activated Response Element (PPRE) (AID 2282958). The note with it: HepG2 PPRE cis-element reporter, Attagene transcription factor profiling; actives raise or lower the signal. The procedure, abridged:
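Cells are first transfected transiently with the multiplexed reporter library, then dosed for 24 h. Total RNA is reverse-transcribed, amplified, fluorescently end-labeled and HpaI-cut before capillary electrophoresis; activity is fitted bidirectionally against DMSO controls.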

Experiment [4] can be described thus: ATG_RORE_CIS: Attagene CIS-FACTORIAL HepG2 Assay for human RAR-related Orphan Receptor Element (RORE) (AID 2282959). Conditions: HepG2 Attagene cis-factorial RORE reporter, mRNA; actives raise or lower the signal. The gist of the method:
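Cells were HepG2 carrying transfected cis-regulated reporter constructs, dosed for 24 hours. Total RNA was reverse-transcribed and reporter cDNA amplified, fluorescently labeled and sized by capillary electrophoresis. Activity was fitted bidirectionally relative to DMSO.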

Experiment [5] can be described thus: ATG_Sox_CIS: Attagene CIS-FACTORIAL HepG2 Assay for human SRY-box transcription factor (SOX) (AID 2282960). The note with it: HepG2 Attagene cis-factorial SOX reporter, mRNA; actives raise or lower the signal. The gist of the method: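 Transient MRTU transfection of HepG2; 24 h compound incubation; TriZol RNA, oligo(dT) RT, PCR, 6-FAM primer extension, HpaI cut, CE. Bidirectional fit, DMSO = baseline.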

The nature of experiment [6]: ATG_SREBP_CIS: Attagene CIS-FACTORIAL HepG2 Assay for human Sterol Regulatory Element Binding (SREBP) (AID 2282962). The note with it: HepG2 Attagene cis-factorial SREBP reporter, mRNA; actives raise or lower the signal. The gist of the method:
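Endogenous factor activity is measured in HepG2 through multiplexed reporter units under cis-element control. Following a 24 h incubation, reporter transcripts are reverse-transcribed, PCR-amplified and sized by capillary electrophoresis; activity is fitted in both directions relative to DMSO.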

Experiment [7] concerns the target Signal transducer and activator of transcription 3 (Homo sapiens) (UniProt P40763). The experiment is described as follows: ATG_STAT3_CIS: Attagene CIS-FACTORIAL HepG2 Assay for human Signal Transducer and Activator of Transcription 3 (STAT3) (AID 2282963). Conditions: HepG2, Attagene cis-factorial STAT3 reporter transcription; actives raise or lower the signal. The procedure, abridged: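 Cis-factorial format: endogenous transcription factors in HepG2 drive transfected reporter units. After 24 h treatment, reporter RNA was reverse-transcribed, amplified, FAM-labelled and HpaI-digested before CE analysis; activity scored in both directions against DMSO.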

Experiment [8] can be described thus: ATG_TCF_b_cat_CIS: Attagene CIS-FACTORIAL HepG2 Assay for human T-Cell-Factor with beta-catenin (TCF/b-cat) (AID 2282965). The note with it: HepG2 TCF/beta-catenin cis-reporter transcription, actives raise or lower the signal. The procedure, abridged: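 Endogenous transcription factor activity is captured through cis-promoter reporter constructs transiently introduced into human HepG2 liver cells. Induced reporter mRNA is measured after 24 h and fitted bidirectionally relative to DMSO.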

A short description of experiment [9]: ATG_TAL_CIS: Attagene CIS-FACTORIAL HepG2 Assay for human TAL Basal Promoter (AID 2282966).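 Further: background control endpoint measuring basal TAL promoter reporter mRNA not a specific factor.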 The note with it: HepG2 Attagene cis-factorial TAL promoter reporter; actives raise or lower the signal. The gist of the method: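 Endogenous transcription-factor activity is sensed in HepG2 cells through transfected cis-promoter reporter constructs. After 24 h dosing, reporter transcripts are quantified by RT-PCR and capillary electrophoresis. Gain or loss of signal is fitted relative to DMSO.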

A short description of experiment [10]: ATG_TGFb_CIS: Attagene CIS-FACTORIAL HepG2 Assay for human Transforming Growth Factor (TGF) (AID 2282967). Conditions: HepG2 Attagene CIS TGFb reporter, mRNA transcription; actives raise or lower the signal. The gist of the method: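 Liver HepG2 line, cis-factorial reporter panel, 24 h dosing. Quantitation: RT-PCR products labeled with 6-FAM, cut with HpaI, resolved by capillary electrophoresis; DMSO-referenced bidirectional analysis.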

A short description of experiment [11]: ATG_VDRE_CIS: Attagene CIS-FACTORIAL HepG2 Assay for human Vitamin D Receptor Element (VDRE) (AID 2282968). The note with it: HepG2 VDRE cis-reporter transcription, actives raise or lower the signal. The procedure, abridged: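 Measures endogenous factor activity through cis-element-driven reporter transcripts in transiently transfected HepG2. Cells are treated 24 h; reporter mRNA is quantified by RT-PCR and capillary electrophoresis; fitting is bidirectional.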

Experiment [12] concerns the target Estrogen receptor (Homo sapiens) (UniProt P03372). The experiment is described as follows: ATG_ERa_TRANS: Attagene TRANS-FACTORIAL HepG2 Assay for human Estrogen Receptor alpha (ERa) (AID 2282970; active means hit-call score of the fitted dose curve at least 0.9, where 1 is the maximum). The note with it: HepG2 Attagene TRANS ERa GAL4 reporter, mRNA. The procedure, abridged: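 Transfected HepG2 cells carrying GAL4-UAS-driven reporter units were dosed for 24 hours. Total RNA was reverse-transcribed, reporter sequences PCR-amplified, FAM-labelled, HpaI-digested and resolved by capillary electrophoresis. Increases over DMSO control defined activity.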

Experiment [13] concerns the target X-box-binding protein 1 (Homo sapiens) (UniProt P17861). In words: ATG_Xbp1_CIS: Attagene CIS-FACTORIAL HepG2 Assay for human X-box Binding Protein 1 (XBP1) (AID 2282972). Conditions: HepG2 XBP1 cis-element reporter, Attagene multiplex; actives raise or lower the signal. The procedure, abridged:
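Multiplexed cis-reporter readout in transfected HepG2 liver cells. Exposure lasted 24 hours. Activity in either direction was fitted against DMSO as negative control and baseline.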

A short description of experiment [14]: ATG_M_19_TRANS: Attagene TRANS-FACTORIAL HepG2 Assay for M19 Transcription Factor (Internal Marker) (AID 2282974; active means hit-call score of the fitted dose curve at least 0.9, where 1 is the maximum). The note with it: HepG2 Attagene TRANS-FACTORIAL M19 internal marker reporter. The procedure, abridged: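 Cells: human HepG2, transiently transfected with multiplexed reporter transcription units. Exposure: 24 h. Detection: RT-PCR of reporter mRNA with capillary electrophoresis. Analysis: gain-of-signal vs DMSO.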

Experiment [15] can be described thus: ATG_GAL4_TRANS: Attagene TRANS-FACTORIAL HepG2 Assay for GAL4 (Internal Marker) (AID 2282976; active means hit-call score of the fitted dose curve at least 0.9, where 1 is the maximum). The note with it: HepG2 Attagene TRANS GAL4 internal marker reporter. The procedure, abridged:
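Fluorescence from capillary electrophoresis of labelled RT-PCR products quantifies reporter mRNA induction after 24 h dosing of HepG2 cells carrying transfected GAL4-UAS reporter transcription units. Vehicle DMSO serves as baseline.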

Experiment [16] can be described thus: ATG_TA_CIS: Attagene CIS-FACTORIAL HepG2 Assay for human TA Basal Promoter (AID 2282964). Conditions: HepG2 Attagene CIS-factorial TA basal promoter reporter; actives raise or lower the signal. The gist of the method:
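Background internal-marker endpoint from a 52-component HepG2 cis-reporter panel. Cells treated 24 h; reporter transcripts quantified via RT-PCR and CE fluorescence against DMSO baseline.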

Experiment [17] concerns the target Steroid hormone receptor ERR1 (Homo sapiens) (UniProt P11474). In words: ATG_ERRa_TRANS: Attagene TRANS-FACTORIAL HepG2 Assay for human Estrogen-Related Receptor alpha (ERRa) (AID 2282971; active means hit-call score of the fitted dose curve at least 0.9, where 1 is the maximum). Conditions: HepG2 Attagene TRANS reporter, ERRa transactivation. The procedure, abridged:
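HepG2 cells were transiently transfected with multiple GAL4-UAS reporter units, then dosed with compound for 24 h. Total RNA was reverse-transcribed, reporter cDNA PCR-amplified and fluorescently labelled, and fragments resolved by capillary electrophoresis; induction was compared with DMSO.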

Experiment [18] deals with Transcription factor Sp1 (Homo sapiens) (UniProt P08047). In words: ATG_Sp1_CIS: Attagene CIS-FACTORIAL HepG2 Assay for human Specificity Protein 1 (Sp1) (AID 2282961). Conditions: HepG2 Sp1 cis-reporter transcription, actives raise or lower the signal. The gist of the method: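 Endogenous Sp1 activity was gauged in human liver HepG2 cells bearing transfected reporter units under a cis-regulating promoter. After 24 h dosing, reporter mRNA was quantified by RT-PCR with capillary electrophoresis, and activity fitted bidirectionally versus DMSO.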

SMILES strings stand for the structures. Records with an inconclusive call do not appear. Active and inactive are the calls of the source. How the source made its calls, unless noted: active means hit-call score of the fitted dose curve at least 0.9, where 1 is the maximum; inactive means score below 0.9.

Sequence of Transcription factor Sp1 (Homo sapiens) (P08047 whole entry, looked up): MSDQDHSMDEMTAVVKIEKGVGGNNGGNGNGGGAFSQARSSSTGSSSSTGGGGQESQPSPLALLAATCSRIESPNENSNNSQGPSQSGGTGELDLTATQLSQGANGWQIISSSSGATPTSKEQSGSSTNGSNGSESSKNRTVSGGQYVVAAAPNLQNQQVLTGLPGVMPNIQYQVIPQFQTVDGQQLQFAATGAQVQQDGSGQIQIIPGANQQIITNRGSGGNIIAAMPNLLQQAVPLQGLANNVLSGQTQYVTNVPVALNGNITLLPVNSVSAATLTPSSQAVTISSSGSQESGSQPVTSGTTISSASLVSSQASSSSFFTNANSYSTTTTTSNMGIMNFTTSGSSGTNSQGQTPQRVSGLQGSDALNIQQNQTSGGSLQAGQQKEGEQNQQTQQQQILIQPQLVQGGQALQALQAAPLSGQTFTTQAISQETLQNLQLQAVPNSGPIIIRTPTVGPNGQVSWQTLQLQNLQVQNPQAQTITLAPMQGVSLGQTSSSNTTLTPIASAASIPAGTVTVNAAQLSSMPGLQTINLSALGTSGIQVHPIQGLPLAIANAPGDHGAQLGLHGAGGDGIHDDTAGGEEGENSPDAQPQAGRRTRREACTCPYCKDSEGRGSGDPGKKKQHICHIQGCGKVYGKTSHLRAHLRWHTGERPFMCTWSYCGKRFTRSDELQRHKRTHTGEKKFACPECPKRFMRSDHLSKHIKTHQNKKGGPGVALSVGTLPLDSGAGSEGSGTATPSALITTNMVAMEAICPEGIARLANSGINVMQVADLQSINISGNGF
Sequence of Estrogen receptor (Homo sapiens) (P03372 whole entry, looked up, the tested form may be a part): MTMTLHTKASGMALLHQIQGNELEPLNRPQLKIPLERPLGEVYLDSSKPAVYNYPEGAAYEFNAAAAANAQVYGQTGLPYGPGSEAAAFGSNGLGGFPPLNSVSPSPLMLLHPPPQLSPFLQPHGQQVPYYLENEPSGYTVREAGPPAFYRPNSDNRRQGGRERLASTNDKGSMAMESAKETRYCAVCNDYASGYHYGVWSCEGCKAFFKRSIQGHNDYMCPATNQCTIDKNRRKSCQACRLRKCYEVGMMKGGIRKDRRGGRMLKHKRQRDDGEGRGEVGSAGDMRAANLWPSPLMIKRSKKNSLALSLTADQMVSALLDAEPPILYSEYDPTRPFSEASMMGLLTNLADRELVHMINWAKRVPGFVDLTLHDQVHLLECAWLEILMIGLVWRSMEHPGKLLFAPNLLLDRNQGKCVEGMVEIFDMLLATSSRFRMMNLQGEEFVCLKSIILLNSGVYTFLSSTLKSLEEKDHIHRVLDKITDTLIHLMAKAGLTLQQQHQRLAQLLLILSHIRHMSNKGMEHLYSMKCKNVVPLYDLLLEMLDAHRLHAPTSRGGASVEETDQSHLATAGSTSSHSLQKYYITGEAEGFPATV
Sequence of Signal transducer and activator of transcription 3 (Homo sapiens) (P40763 whole entry, looked up): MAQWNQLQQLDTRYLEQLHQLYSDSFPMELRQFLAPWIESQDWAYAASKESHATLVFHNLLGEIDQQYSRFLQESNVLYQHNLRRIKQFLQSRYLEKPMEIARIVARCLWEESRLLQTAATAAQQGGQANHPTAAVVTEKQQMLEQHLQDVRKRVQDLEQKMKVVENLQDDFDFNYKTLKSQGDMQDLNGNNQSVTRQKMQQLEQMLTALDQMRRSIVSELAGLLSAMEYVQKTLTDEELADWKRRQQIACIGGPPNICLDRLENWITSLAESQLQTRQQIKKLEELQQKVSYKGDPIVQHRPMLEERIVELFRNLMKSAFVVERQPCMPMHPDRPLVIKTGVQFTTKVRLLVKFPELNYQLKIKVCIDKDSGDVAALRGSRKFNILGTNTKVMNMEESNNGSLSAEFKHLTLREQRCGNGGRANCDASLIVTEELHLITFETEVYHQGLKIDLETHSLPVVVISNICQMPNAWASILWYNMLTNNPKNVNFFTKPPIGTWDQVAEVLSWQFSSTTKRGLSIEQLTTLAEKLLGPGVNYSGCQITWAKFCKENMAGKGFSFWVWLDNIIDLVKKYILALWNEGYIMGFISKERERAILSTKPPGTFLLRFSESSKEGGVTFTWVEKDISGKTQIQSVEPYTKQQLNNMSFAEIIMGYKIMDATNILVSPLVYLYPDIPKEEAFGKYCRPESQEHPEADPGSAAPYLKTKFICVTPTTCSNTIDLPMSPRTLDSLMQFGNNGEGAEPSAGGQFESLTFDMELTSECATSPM
Sequence of Steroid hormone receptor ERR1 (Homo sapiens) (P11474 whole entry, looked up, the tested form may be a part): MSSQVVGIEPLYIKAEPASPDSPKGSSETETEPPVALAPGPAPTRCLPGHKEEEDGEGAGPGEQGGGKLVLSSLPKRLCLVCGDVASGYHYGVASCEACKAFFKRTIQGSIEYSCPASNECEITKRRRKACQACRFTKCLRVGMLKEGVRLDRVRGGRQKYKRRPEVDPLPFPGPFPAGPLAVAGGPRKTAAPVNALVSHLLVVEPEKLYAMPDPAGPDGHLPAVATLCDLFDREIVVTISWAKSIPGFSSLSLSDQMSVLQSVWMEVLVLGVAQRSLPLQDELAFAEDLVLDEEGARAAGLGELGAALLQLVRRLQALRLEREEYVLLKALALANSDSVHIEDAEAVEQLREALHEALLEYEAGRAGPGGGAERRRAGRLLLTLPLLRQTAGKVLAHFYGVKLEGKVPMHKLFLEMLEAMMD
Sequence of X-box-binding protein 1 (Homo sapiens) (P17861 whole entry, looked up): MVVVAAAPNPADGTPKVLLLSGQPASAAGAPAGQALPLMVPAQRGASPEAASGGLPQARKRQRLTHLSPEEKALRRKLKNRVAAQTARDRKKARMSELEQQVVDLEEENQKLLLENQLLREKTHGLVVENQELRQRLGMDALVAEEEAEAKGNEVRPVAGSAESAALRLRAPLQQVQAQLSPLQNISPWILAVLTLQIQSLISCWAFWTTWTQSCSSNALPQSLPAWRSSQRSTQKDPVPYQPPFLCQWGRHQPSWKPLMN
Sequence of Paired box protein Pax-6 (Homo sapiens) (P26367 whole entry, looked up): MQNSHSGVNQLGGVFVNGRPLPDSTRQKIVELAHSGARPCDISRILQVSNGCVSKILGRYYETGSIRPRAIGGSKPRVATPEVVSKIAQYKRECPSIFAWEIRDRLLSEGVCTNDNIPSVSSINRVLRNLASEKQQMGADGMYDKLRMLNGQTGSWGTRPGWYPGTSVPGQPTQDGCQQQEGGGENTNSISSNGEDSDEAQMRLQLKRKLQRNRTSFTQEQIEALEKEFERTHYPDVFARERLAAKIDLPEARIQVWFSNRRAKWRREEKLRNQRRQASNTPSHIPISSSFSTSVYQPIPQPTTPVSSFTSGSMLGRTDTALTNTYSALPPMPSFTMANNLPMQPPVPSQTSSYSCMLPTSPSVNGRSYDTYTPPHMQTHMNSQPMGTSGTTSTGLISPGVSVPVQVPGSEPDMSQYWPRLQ

On to `CC(C)C(=O)OCCc1ccccc1`, for which the call in [1], in experiment [2], in experiment [3], in [4], in experiment [5] and in [6] was inactive. In addition, the molecule was called inactive in experiment [7], in experiment [8], in experiment [9], in experiment [10], in experiment [11] and in [12]. In addition, the molecule was called inactive in experiment [13], in [14] and in experiment [15].
Broadly, the AC50 is the concentration at which the activity in the assay is half-maximal. For `COC(=O)CC(C)CCC=C(C)C` (stereo not given), the molecule was called inactive in experiment [1], in [3], in experiment [4], in experiment [5], in experiment [6] and in experiment [16]. The call in experiment [8], in [9], in [10], in experiment [11], in [12] and in [17] was inactive. The outcome in experiment [13] and in experiment [15] was inactive. The AC50 in experiment [2] is 69.2 µM (active).
As for `CC1=CCC2CC1C2(C)C` (stereo not given), the molecule was classed as inactive in [1], in [3], in experiment [5], in experiment [18], in experiment [6] and in [7]. For the same molecule, the molecule was classed as inactive in experiment [16], in experiment [8], in experiment [9], in experiment [10], in [11] and in [12]. For the same molecule, the result in experiment [13], in experiment [14] and in experiment [15] was inactive. Further, in experiment [2], the AC50 is 37.2 µM (active).
For `CCN(CC)c1cccc(C)c1`, the call in experiment [1], in experiment [3], in experiment [5], in experiment [18], in experiment [6] and in experiment [7] was inactive. The molecule was called inactive in [16], in experiment [8], in experiment [9], in experiment [11], in experiment [12] and in [17]. Moreover, the result in experiment [13] and in experiment [15] was inactive. The AC50 in experiment [2] was 27.7 µM (active).
On to `C1CCSC1`, for which the outcome in experiment [1], in experiment [2], in [3], in experiment [5], in experiment [18] and in experiment [6] was inactive. The result in experiment [16], in experiment [8], in experiment [9], in experiment [10], in experiment [11] and in [17] was inactive. Also, the molecule was called inactive in [13].
For the molecule `CC=CC(=O)OCC(C)C`, the call in experiment [1], in [2], in experiment [3], in experiment [5], in experiment [18] and in experiment [6] was inactive. The result in [7], in [16], in experiment [8], in experiment [9], in experiment [10] and in experiment [11] was inactive. For the same molecule, the outcome in experiment [12], in experiment [13], in experiment [14] and in experiment [15] was inactive.
